An excerpt weighted towards active compounds, which were near 3.3% of everything screened.
NRP1-CendR mod: NRP-1/CendR interaction modulation; O14786; hit rate 0.85% among 360,000; inhibition, % at 25 µM; FAM-RPARPAR peptide binding to NRP-1, fluorescence polarization;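 active means inhibition or corrected inhibition above about 18%, plus a signal ratio from 0.5 to 1.5, limit read from the data, passing the limit was not always enough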
HNF4A DNA FP: change in binding of human HNF4 alpha to DNA. HNF4a-FITC DNA binding, fluorescence polarization, 1 h. activity change, % at 10 µM. hit rate 0.3% among 360,000. P41235; in the data active means activity change above about 30%, passing the limit was not always enough
Fh CTSL1 inh: counter-screen for PFM18AAP inhibitors: inhibitors of F. hepatica cathepsin L1 | inhibition, % at 5.96 µM | recombinant F. hepatica cathepsin L1, Z-Leu-Arg-MCA fluorescence | AID 1906 | hit rate 0.49% among 300,000;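 active means inhibition above the mean of all tested compounds plus 3 SD, set per screening campaign, cut at about 17% in these data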;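 further: 0% = plate median of test compound wells and 100% = 1 µM Z-Phe-Ala-diazomethylketone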
Rpn11 block: inhibitors of human proteasome Rpn11; O00487; hit rate 0.59% among 360,000; AID 588493; human 26S proteasome, Ub4-pepOG fluorescence polarization; 20S core pre-blocked with epoxomicin; inhibition, % at 20 µM;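 active means inhibition at 20 µM, scaled to each plate's controls, above about 33%, limit read from the data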
Target sequence (O00487 whole entry, looked up): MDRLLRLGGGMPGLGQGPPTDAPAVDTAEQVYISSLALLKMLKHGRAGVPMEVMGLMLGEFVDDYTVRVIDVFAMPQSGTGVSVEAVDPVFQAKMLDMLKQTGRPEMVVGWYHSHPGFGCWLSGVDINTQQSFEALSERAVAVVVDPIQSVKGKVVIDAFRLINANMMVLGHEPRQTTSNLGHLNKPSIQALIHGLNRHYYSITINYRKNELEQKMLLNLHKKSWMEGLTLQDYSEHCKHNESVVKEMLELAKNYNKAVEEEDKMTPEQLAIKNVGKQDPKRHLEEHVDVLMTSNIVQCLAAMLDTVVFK
PHOSPHO1 inh: PHOSPHO1 (human) inhibition; Q8TCT1; recombinant PHOSPHO1, absorbance phosphatase assay; inhibition, % at 13.3 µM; hit rate 1.1% among 290,000; AID 1565; in the data active means inhibition above about 60%
Target sequence (Q8TCT1 whole entry, looked up): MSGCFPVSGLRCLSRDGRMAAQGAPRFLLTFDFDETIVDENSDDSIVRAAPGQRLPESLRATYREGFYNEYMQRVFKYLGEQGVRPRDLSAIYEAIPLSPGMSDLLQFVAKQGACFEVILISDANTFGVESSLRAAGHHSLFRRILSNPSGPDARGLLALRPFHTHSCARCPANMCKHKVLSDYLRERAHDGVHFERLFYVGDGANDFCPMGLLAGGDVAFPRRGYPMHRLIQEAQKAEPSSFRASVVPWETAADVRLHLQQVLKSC
TPT1 inhibitor: C. albicans TPT1 enzyme inhibition; recombinant caTPT1, FP RNA substrate dephosphorylation; inhibition, % at 5 µM; hit rate 0.81% among 300,000; AID 1962;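 active means inhibition above the mean of all tested compounds plus 3 SD, set per screening campaign, cut at about 24% in these data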;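 further: plate controls were DMSO alone for no effect and ferristatin control at 100 nM for full effect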
caTPT1 confirm: confirmation of Candida albicans TPT1 inhibitors; hit rate 74% among 2,400; AID 2149; shares compounds with TPT1 inhibitor; inhibition, % at 5 µM; recombinant caTPT1, fluorescence polarization, RNase T1 coupled;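 active means inhibition above the primary screen limit, the mean inhibition of all tested compounds plus 3 SD, cut at about 25% in these data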
RNase T1 inh: counter-screen for TPT1 inhibitors: inhibitors of Aspergillus oryzae RNase T1 | hit rate 83% among 2,400 | RNase T1 cleavage, fluorescence polarization, 1536-well | AID 2153 | inhibition, % at 5 µM | shares compounds with TPT1 inhibitor;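 active means inhibition above the solvent-only control well mean plus 3 SD, limit set per screening run, cut at about 23% in these data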;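 further: plate controls were DMSO wells with enzyme for no effect and wells without RNase T1 for full effect; inhibitors block cleavage so intact labeled substrate keeps polarization high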
Numbers without * were called inactive; / = no result given.

SMILES	NRP1-CendR mod	HNF4A DNA FP	Fh CTSL1 inh	Rpn11 block	PHOSPHO1 inh	TPT1 inhibitor	caTPT1 confirm	RNase T1 inh
CCCN1C(=O)/C(=C/c2ccc(N3CCCC3)c(C)c2)NC1=S	125	141	1	/	-50	134*	139*	130*
Cc1ccc(OCc2nnc(SCC(=O)Nc3ccc4c(c3)OCO4)n2C)cc1	-19	1	-1	-1	35	0	/	/
O=C(C[C@H]1C/C=C\C[C@@H](Cc2ccc(F)cc2)C(=O)O[C@@H](c2ccccc2)CNC1=O)NCCO	8	-2	/	4	/	/	/	/
CN(C)c1ccc(/C=N/N(CCC#N)C2=NS(=O)(=O)c3ccccc32)cc1	-74	10	1	/	37	27*	8	17
Cc1noc(C)c1NC(=O)Nc1cccc2c1O[C@H](CN(C)S(=O)(=O)c1cccs1)[C@@H](C)CN([C@H](C)CO)C2=O	3	-3	/	0	/	/	/	/
O=C1/C(=C\c2ccc(O)cc2)SC(=S)N1Cc1ccccc1	-125	94*	-1	/	40	75*	83*	84*
CCc1ccccc1NC(=O)C1CCCN1S(=O)(=O)c1ccc(-c2ccc(=O)[nH]n2)s1 (centres undefined)	-3	-3	2	9	29	-2	/	/
N#CC1=C(N)Oc2cc(O)c(Cl)cc2C1c1ccccc1F (centres undefined)	118	-4	12	24	23	72*	15	26*
C=CCc1cc(Cl)ccc1OCCOCCNCCOC	-3	0	-5	0	23	-4	/	/
CC1(C)CC(=O)c2c(-c3cccs3)n[nH]c2C1	-6	2	1	7	9	-2	/	/
CCN1C(=O)c2cccc3c(NC(=O)c4ccc5c(c4)OCCO5)ccc1c23	-99	60*	1	/	33	47*	65*	72*
CCN(CC)c1ccc(/C=C(\C#N)c2ccccn2)cc1	-171	89*	2	/	-4	135*	124*	129*
CCCN1C(=O)S/C(=C\c2ccc(N3CCOCC3)cc2C)C1=O	/	/	/	/	16	/	/	/
COC(=O)C1=C(C)NC(=S)NC1c1ccc(-c2cccc(Cl)c2)o1 (centres undefined)	-5	2	2	2	-6	2	/	/
CCOC1=C/C(=C/c2c(N)n3nc(-c4ccccc4)sc3nc2=O)C=CC1=O	-275	32	/	/	35	/	/	/
CCCNC(=O)Cn1c(=O)/c(=C\c2ccc(-c3cccc([N+](=O)[O-])c3)o2)s/c1=C\C(=O)C(C)(C)C	121	-54	18*	-39	-10	50*	-88	-58
C=CCNC(=S)Nc1ccc2nsnc2c1	7	2	-3	-2	-6	-6	/	/
COC(=O)C1CC(=O)c2ccsc2C1 (centres undefined)	4	-3	7	4	-7	64*	1	4
Cc1nn(C)cc1/C=C/C(=O)c1ccccc1	-3	-3	-2	-4	-1	3	/	/
CCN(CC(=O)Nc1ccc(C(=O)OC)cc1)Cc1ccccc1	-7	-4	1	6	29	46*	8	10
CC(=O)Nc1sc(C)c(C)c1C(=O)OCC(=O)Nc1ccccc1	-13	3	/	8	/	/	/	/
COc1ccc(/C=c2\s/c(=C/C(=O)c3ccc(C)cc3)[nH]c2=O)c(OC)c1	130	36	2	/	3	67*	28*	37*
CC(=O)Nc1sc(/C(C#N)=C\c2cccc(Cl)c2)nc1-c1ccc(C)cc1	137	32	7	/	8	36*	36*	48*
O=C(O)c1ccccc1N/N=C/c1c(Sc2nnnn2-c2ccccc2)nc2ccccn2c1=O	-165	96*	3	/	16	68*	19	31*
Cc1nc2ccccc2c(=O)n1/N=C/c1ccc2ccccc2c1O	-16	1	6	4	12	54*	26*	35*
SMILES	NRP1-CendR mod	HNF4A DNA FP	Fh CTSL1 inh	Rpn11 block	PHOSPHO1 inh	TPT1 inhibitor	caTPT1 confirm	RNase T1 inh
CCc1c2c(nc3ccc(OC(=O)N4CCC(N5CCCCC5)CC4)cc13)-c1cc3c(c(=O)n1C2)COC(=O)[C@]3(O)CC	-4	/	0	-2	/	0	/	/
COc1ccc(/C=N/Nc2ccc([N+](=O)[O-])cc2)cc1O	-127	44*	5	/	24	82*	98*	106*
Nc1ccc2c(c1)C/C(=C/c1ccco1)C2=O	-72	-37	-4	-20	5	26*	-3	10
CN(CCC#N)c1ccc(/C=C(\C#N)c2ccccn2)cc1	-20	1	1	12	-6	25*	-67	-52
CC(C)C(C(=O)O)N1C(=O)/C(=C/c2cccn2C)SC1=S (centres undefined)	-193	88*	7	/	-16	106*	125*	134*
O=C(N/N=C\c1c(O)ccc2ccccc12)c1ccc(O)cc1	-9	1	0	6	24	9	/	/
COc1ccc(-n2nc3c(N4CCC(C(=O)N5CCC(C)CC5)CC4)nnc(C)c3c2C)cc1	-122	99*	-4	/	37	79*	72*	81*
NC(=O)N/N=C/c1ccc(N2CCOCC2)s1	-109	71*	2	/	-1	81*	123*	130*
CCOC(=O)C1=C(CC)OC(N)=C(C#N)C1c1ccc(OC)cc1OC (centres undefined)	-1	3	-1	-6	-7	1	/	/
COc1ccc(-n2c(N)c(C(=O)NCc3ccco3)c3nc4ccccc4nc32)c(OC)c1	-26	3	8	33	-24	39*	10	17
CCOC(=O)C1C(=O)NC(SCC(N)=O)=C(C#N)C1c1ccccc1OCC (centres undefined)	61	99*	3	/	34	70*	68*	78*
Cc1ccccc1NC(=O)CSc1ccncc1	-2	4	-5	7	38	3	/	/
CCOC(=O)c1c(NC(=S)Nc2ccc(OCC)cc2)sc2c1CCN(C)C2	-51	11	-2	30	-116	48*	53*	64*
CC(=O)c1cc(NC(=O)c2ccc(C)cc2)c(=O)oc1/C=C/N(C)C	41	96*	9	/	-4	156*	134*	135*
O=C(NNS(=O)(=O)c1ccccc1)c1ccc(S(=O)(=O)N2CCCCC2)cc1	2	0	2	-6	-5	40*	1	2
CCCN1C(=O)/C(=C\C=C2/C=CN(CC)c3ccccc32)SC1=S	-7	2	-1	14	-6	2	/	/
Cc1ccc2c(C)cc(=S)[nH]c2c1	1	-1	/	-6	-76	/	/	/
COc1ccc(C2C(C(=O)N3CCCCC3)CC(=O)N2c2ccc(OC)cc2)cc1 (centres undefined)	-5	2	0	6	4	-2	/	/
